Test results as given in PubChem BioAssay (EPA / NIEHS).
Values joined by “and” are separate entries in the source; they are usually repeats but may differ in a detail not shown here. Equal entries are not always repeated. Active and inactive are the calls of the source. How the source made its calls: active means hit-call score of the fitted dose curve at least 0.9, where 1 is the maximum; inactive means score below 0.9.

Read-out: Monocyte Chemoattractant Protein-1 (MCP1), CCL2 (gene 6347)
Assay: BSK_4H_MCP1: BioMAP Diversity Plus: 4H Assay for Monocyte Chemoattractant Protein-1 (MCP1) Biomarker Activity (AID 2283018)
Details: primary human endothelial cells (HUVEC); actives raise or lower the signal
Experimental: BSK_4H is a cell-based, multiplexed-readout assay that uses umbilical vein endothelium, a human vascular primary cell, with measurements taken at 24 hours after chemical dosing in a 96-well plate.BSK_4H_MCP1 is an assay component measured in the BSK_4H assay. It measures MCP-1 antibody related to regulation of gene expression using ELISA technology.Data from the assay component BSK_4H_MCP1 was analyzed into 1 assay endpoint. This assay endpoint, BSK_4H_MCP1, was analyzed with bidirectional fitting relative to DMSO as the negative control and baseline of activity. Using a type of binding reporter, gain or loss-of-signal activity can be used to understand changes in the signaling as they relate to the gene CCL2. Furthermore, this assay endpoint can be referred to as a primary readout, because this assay has produced multiple assay endpoints where this one serves a signaling function. To generalize the intended target to other relatable targets, this assay endpoint is annotated to the cytokine intended target family, where the subfamily is chemotactic factor.
The levels of cell surface (or secreted, indicated by the prefix "s") biomarker endpoints were measured by ELISA. Overt cytotoxicity to cells in confluent adherent cultures (all systems other than the BT system) was assessed by measuring total protein levels using sulforhodamine B (SRB) staining in parallel cultures at the time of biomarker measurements, indicated as SRB endpoints. For proliferation assays for adherent cell types, individual cell types are cultured at sub-confluence and relative cell numbers quantified by SRB staining at time points optimized for each system (48 h: 3C and CASM3C systems; 72 h: BT and HDF3CGF systems; 96 h: SAg system). SRB was performed by staining cells with 0.1% SRB after fixation with 10% TCA and reading wells at 560 nm.Viability and proliferation of PBMC (T cells) was quantified by Alamar Blue reduction for the SAg and BT systems. For PBMC viability (referred to as PBMC Cytotoxicity within the assay endpoint names), cells were plated (75,000/well in a 96-well plate) and then chemical samples added for 1 h before addition of activators, SEB and TSST-1 (20 ng/mL final concentration each). Cells were incubated for 90 h. Then, Alamar Blue (20 uL/well) (Invitrogen, Cat DAL1100) was added for 6 h, and the plates were read with a fluorescence microplate reader at 546/580 nm (excitation/emission). For PBMC proliferation, cells were plated and activated as above but incubated for only 16 h prior to addition of Alamar Blue. Plates were read after 6 h.

Row | Compound | outcome | AC50
1 | CCCCCC1=CCCC1=O | inactive | 
2 | CCC1(C)C(=O)N(Cl)C(=O)N1Cl (stereo not given) | inactive | 
3 | O=C(Oc1ccccc1)c1ccccc1C(=O)Oc1ccccc1 | inactive | 
4 | C=C(C)C(=O)OCCCCCCCCCCCC | inactive | 
5 | COc1ccc(C(=O)c2ccccc2)c(O)c1 | inactive | 
6 | O=C1CCCCCCCCCCCN1 | inactive | 
7 | C=CC(=O)OCCCCCCCC(C)C | inactive | 
8 | c1ccc2c(c1)[nH]c1ccccc12 | inactive | 
9 | CCOC(=O)/C=C\C(=O)OCC | inactive | 
10 | c1ccc(Nc2cccc3ccccc23)cc1 |  | 26.1 µM (active) and 21.6 µM (active)
11 | Fc1ccc(Br)cc1 | inactive | 
12 | Oc1ccc(/C=C/c2cc(O)cc(O)c2)cc1 |  | 9.4 µM (active)
13 | CC(CCC(=O)O)(c1ccc(O)cc1)c1ccc(O)cc1 | inactive | 
14 | CC/C=C\C/C=C\C/C=C\CCCCCCCC(=O)OC |  | 32.7 µM (active)
15 | CCCCCCCCCCCC(C)=O |  | 29.8 µM (active)
16 | COC(OC)(C(=O)c1ccccc1)c1ccccc1 |  | 0.016 µM (active)
17 | Nc1cccc(N)n1 | inactive | 
18 | O=C(O)C(F)(F)C(F)(F)C(F)(F)C(F)(F)C(=O)O | inactive | 
19 | Cc1ccc([N+](=O)[O-])cc1N | inactive | 
20 | C=CCCCCCCCCC=O | inactive | 

Row | Compound | outcome | AC50
21 | CCOC(=O)C1=NOC(c2ccccc2)(c2ccccc2)C1 | inactive | 
22 | Cc1c(O)cccc1O | inactive | 
23 | Nc1nc(N)nc(-c2ccccc2)n1 | inactive | 
24 | Oc1ccccc1Cc1ccccc1O |  | 4.2 µM (active) and 10.9 µM (active)
25 | CC=C(C)C(C)=O | inactive | 
26 | C=CC(=O)OCCCCCCOC(=O)C=C |  | 9.96 µM (active)
27 | C=CC(=O)OCC(C)OCC(C)OCC(C)OC(=O)C=C (stereo not given) |  | 7.07 µM (active)
28 | CCCCCCC=O | inactive | 
29 | CC(C)C(=O)OCCc1ccccc1 | inactive | 
30 | Clc1cc(Cl)c(Cl)c(Cl)c1Cl | inactive | 
31 | CC(C)CCCCCOC(=O)CS | inactive | 
32 | C[N+](C)(C)CCCNS(=O)(=O)C(F)(F)C(F)(F)C(F)(F)C(F)(F)C(F)(F)C(F)(F)C(F)(F)C(F)(F)F | inactive | 
33 | CC(C)c1cccc(C(C)C)c1N | inactive | 
34 | CC=C(C)C=CC=C(C)C | inactive | 
35 | O=C1CCCCCCCCCCC1 | inactive | 
36 | CCCCCCCCCCCC(=O)N(C)CC(=O)O | inactive | 
37 | CC(c1cc(C(C)(C)C)cc(C(C)(C)C)c1O)c1cc(C(C)(C)C)cc(C(C)(C)C)c1O | inactive | 
38 | C=CC(=O)NCOCCCC | inactive | 
39 | Oc1c(Cl)cc(Cl)c(Cl)c1Cl |  | 27.9 µM (active)
40 | O=C(Cl)c1c(Cl)c(Cl)c(C(=O)Cl)c(Cl)c1Cl | inactive | 
